# Where “and” joins values, the source holds several entries; their conditions need not be identical. Identical values can stand only once. Calls of active or inactive are those of the source.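 The calls were made as follows, unless noted: active = compounds whose cell count with miR-34 switched on is under 0.7 times the count with it off; inactive = the rest.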
# Columns and labels:
# [1] = yeast 75Q aggregation reduction – 75Q-TubU reporter (AID 1593); settings: Yeast 75Q polyglutamine aggregation reporter
# [2] = blockers of cytochrome c efflux from mitochondria – biochemical, purified mitochondria (AID 1603); settings: stronger effect = lower value;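 also: mouse liver mitochondria challenged with calcium chloride; signal normalized to the plate average as 100%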
# [3] = polyglutamine aggregate formation blockers (AID 1604); settings: polyglutamine-induced protein aggregation inhibition assay; stronger effect = higher value; tested at 2.5 µM
# [4] = P. berghei load reduction in hepatocytes – cell-based, HepG2, luciferase luminescence, HepG2 viability, primary screen (AID 624349; in the data active = parasite load remaining mostly below about 12%, no sharp cut-off; inactive = mostly above about 10%;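 also: 100% = mean of DMSO negative control wells on the same plate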); settings: P. berghei liver stage in HepG2, luciferase luminescence, concentration not given here; parasite load remaining: stronger effect = lower value; viability: measured here: HepG2 viability without parasites
# [5] = Wnt pathway potentiators raising nuclear beta-catenin – imaging, WNT3A-conditioned medium, mouse C2C12, NPC library, primary screen (AID 1117326; in the data active = nuclear beta-catenin stimulation mostly above about 4.2%, no sharp cut-off; inactive = mostly below about 10%); settings: stronger effect = higher value
# [6] = stimulators of insulin release from INS-1E, primary screen, cell-based, 5 mM glucose, NPC library (AID 1117329;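 active = compound raises insulin release from rat beta cells at 5 mM glucose, no numeric limit stated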); settings: rat INS-1E insulin secretion, at 10 µM, stronger effect = higher value
# [7] = growth inhibition of GSK3B-pretreated HCT116 cells – cell-based, CellTiter-Glo, 0.2 to 20 µM (AID 1117336;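 active = compounds lowering colon cancer cell viability after pretreatment blocking the GSK3B kinase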); settings: HCT116 viability after GSK3B inhibitor, at 20 µM, stronger effect = higher value
# [8] = inhibition of endothelial tube formation, primary screen, imaging, VEGF stimulated, CD31 staining, tube area, NPC library (AID 1117340;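 active = compound that reduces growth-factor-driven endothelial tube area in a mixed cell culture, no cutoff stated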); settings: VEGF-stimulated ADSC/ECFC co-culture, at 10 µM, stronger effect = higher value
# [9] = GLP1 release stimulators, primary, NCI-H716, NPC library (AID 1117341;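 active = compound raises GLP1 secretion from the human gut endocrine cells, with no numeric limit stated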); settings: NCI-H716 cells, at 10 µM, stronger effect = higher value
# [10] = HCT116 colon cancer cell growth inhibition, primary screen, CellTiter-Glo luminescence, NPC library (AID 1117342;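 active = compounds that lower survival of HCT116 colon cancer cells in the luminescence readout, no numeric limit stated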); settings: at 20 µM (top of the series)
# [11] = reduced SW480 viability measured with CellTiter-Glo, NPC library, primary (AID 1117343;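 active = compounds that lower viability of the colon cancer cells in the luminescence readout, with no numeric limit stated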); settings: CellTiter-Glo luminescence; at 20 µM (top of the series)
# [12] = NPC library primary testing for decreased DLD-1 cell viability via CellTiter-Glo (AID 1117346;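 active = compounds that lower survival of DLD-1 colon cancer cells in the luminescence readout, no cutoff given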); settings: DLD-1 viability, CellTiter-Glo luminescence; at 20 µM (top of the series)
# [13] = biological target: 6-phosphogluconate dehydrogenase, decarboxylating (Homo sapiens) (UniProt P52209); assay: inhibition of human phosphogluconate dehydrogenase – biochemical, recombinant enzyme, NADPH absorbance, primary screen (AID 1159550;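 active = at least 20% inhibition of 6-phosphogluconate dehydrogenase activity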); settings: recombinant 6PGD, NADPH absorbance 341 nm; at 10 µM; stronger effect = higher value
# [14] = EMT-state selective cytotoxicity in co-culture – imaging, PC-3E GFP, TEM4-18 mCherry, primary screen (AID 1345086;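 active = compounds killing one labelled cell type while sparing the other, by normalised counts and ratio limits, not self-fluorescent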;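 as to all read-outs here: cells exposed to compound for 72 h before imaging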;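 as to red/green cell ratio (normalised): normalised mesenchymal count divided by normalised epithelial count so high means epithelial killing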); settings: PC-3E GFP / TEM4-18 mCherry co-culture, imaging cell counts, at 1 µM; for red/green cell ratio (normalised): actives lie on both sides
# [15] = test system: Aerobactin synthetase IucA (Klebsiella pneumoniae hvKP1); assay: IucA enzyme inhibition, primary screen, biochemical, Spectrum library (AID 1346200; call rule not given here;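 also: 100% = wells without compound and 0% = wells lacking enzyme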); settings: malachite green pyrophosphate, A620, at 8 µM, stronger effect = lower value
# [16] = viability loss with induced miR-34 in A549 – imaging, A549 dox-inducible miR-34, nuclei and caspase counts, primary screen (AID 1347080); settings: A549 miR-34 inducible, Hoechst nuclei count, 48 h
# [17] = biological target: Mitogen-activated protein kinase 7 (Homo sapiens) (UniProt Q13164); assay: Gal4-ERK5 driven luciferase induction – cell-based, HTS, primary screen (AID 1508626;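 active = luciferase signal above three times the same-plate solvent-only control wells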;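 also: luciferase driven by Gal4-ERK5 fusion binding five Gal4 sites before minimal TATA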); settings: HeLa Gal4-ERK5 transactivation, 18 h, at 5 µM, stronger effect = higher value
# [18] = MELAS cybrid and Rieske KO viability enhancers – cell-based, MELAS cybrids, Rieske KO mouse fibroblasts, CellTiter-Glo, primary screen (AID 1508586;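 active = mean z-score across replicates of 1.96 or higher in either the MELAS or the Rieske mutant cell line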;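 also: z relative to plate mean and SD of compound and empty wells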); settings: low glucose
# [19] = biological target: NAD(+) hydrolase SARM1 (Homo sapiens) (UniProt Q6SZW1); assay: blocking NAD cleavage by SARM1 SAM-TIR – cell lysate, NAD-Glo luminescence (AID 1508614;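 active = compound whose remaining NAD level is above about 45 nM, limit read from the data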;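 also: higher remaining NAD means stronger inhibition of SARM1 NADase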); settings: SAM-TIR HEK293T lysate NADase, at 1 µM, stronger effect = higher value
# [20] = galactose survival enhancers in mitochondrial complex I cybrids – cell-based, galactose medium, ATP luminescence, primary screen (AID 1645843;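 active = z-score of at least 1.8 in each of two replicates, scored against plate mean and spread of sample wells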;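 also: positive z means more ATP and so rescue of galactose-driven cybrid death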); settings: complex I mutant cybrid cells, 72 h, stronger effect = higher value
# [21] = measured here: epithelial PC-3E GFP cell survival
# [22] = measured here: mesenchymal TEM4-18 mCherry cell survival
# [23] = measured here: relative caspase fold change +Dox/-Dox
# [24] = measured here: total cells with miR-34 induction, stronger effect = lower value
# [25] = measured here: total cells without miR-34 induction
# [26] = MELAS cybrid survival, CellTiter-Glo 48 h, stronger effect = higher value
# [27] = Rieske KO mouse fibroblast survival, CellTiter-Glo 72 h
# Sequence of Mitogen-activated protein kinase 7 (Homo sapiens) (Q13164 whole entry, looked up, the tested form may be a part): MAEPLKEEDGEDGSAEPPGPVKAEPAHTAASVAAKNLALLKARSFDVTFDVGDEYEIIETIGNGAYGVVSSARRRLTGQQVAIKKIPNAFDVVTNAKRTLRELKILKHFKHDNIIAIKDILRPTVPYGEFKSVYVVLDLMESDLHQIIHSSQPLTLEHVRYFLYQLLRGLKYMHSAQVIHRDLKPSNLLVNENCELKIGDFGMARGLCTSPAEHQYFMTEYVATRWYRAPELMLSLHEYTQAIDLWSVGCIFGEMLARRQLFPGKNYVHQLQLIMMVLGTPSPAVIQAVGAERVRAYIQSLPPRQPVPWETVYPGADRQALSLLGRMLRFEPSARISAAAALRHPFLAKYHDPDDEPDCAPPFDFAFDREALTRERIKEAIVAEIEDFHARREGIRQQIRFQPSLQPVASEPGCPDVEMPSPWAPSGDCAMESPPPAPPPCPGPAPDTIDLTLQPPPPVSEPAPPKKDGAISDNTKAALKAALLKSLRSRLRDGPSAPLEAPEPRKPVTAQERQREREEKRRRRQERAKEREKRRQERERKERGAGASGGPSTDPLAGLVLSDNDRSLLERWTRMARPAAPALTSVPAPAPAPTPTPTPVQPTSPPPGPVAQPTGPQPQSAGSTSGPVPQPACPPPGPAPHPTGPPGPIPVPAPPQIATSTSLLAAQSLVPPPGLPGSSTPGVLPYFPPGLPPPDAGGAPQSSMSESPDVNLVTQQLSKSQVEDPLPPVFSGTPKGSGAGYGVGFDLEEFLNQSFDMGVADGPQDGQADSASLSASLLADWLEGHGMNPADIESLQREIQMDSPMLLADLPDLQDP
# Sequence of 6-phosphogluconate dehydrogenase, decarboxylating (Homo sapiens) (P52209 whole entry, looked up): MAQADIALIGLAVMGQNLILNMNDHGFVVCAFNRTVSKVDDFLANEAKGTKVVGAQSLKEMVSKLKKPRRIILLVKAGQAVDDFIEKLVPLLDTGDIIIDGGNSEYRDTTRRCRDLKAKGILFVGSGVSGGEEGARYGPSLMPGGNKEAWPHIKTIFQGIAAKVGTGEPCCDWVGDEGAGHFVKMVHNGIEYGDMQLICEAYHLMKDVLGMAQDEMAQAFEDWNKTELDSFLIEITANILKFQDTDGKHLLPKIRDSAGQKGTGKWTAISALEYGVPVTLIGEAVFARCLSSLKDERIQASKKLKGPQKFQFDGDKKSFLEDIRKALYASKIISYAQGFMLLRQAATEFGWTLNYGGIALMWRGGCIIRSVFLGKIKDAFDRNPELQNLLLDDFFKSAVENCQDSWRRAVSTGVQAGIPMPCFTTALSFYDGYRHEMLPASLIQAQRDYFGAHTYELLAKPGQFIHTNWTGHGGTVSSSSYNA
# Sequence of NAD(+) hydrolase SARM1 (Homo sapiens) (Q6SZW1 whole entry, looked up): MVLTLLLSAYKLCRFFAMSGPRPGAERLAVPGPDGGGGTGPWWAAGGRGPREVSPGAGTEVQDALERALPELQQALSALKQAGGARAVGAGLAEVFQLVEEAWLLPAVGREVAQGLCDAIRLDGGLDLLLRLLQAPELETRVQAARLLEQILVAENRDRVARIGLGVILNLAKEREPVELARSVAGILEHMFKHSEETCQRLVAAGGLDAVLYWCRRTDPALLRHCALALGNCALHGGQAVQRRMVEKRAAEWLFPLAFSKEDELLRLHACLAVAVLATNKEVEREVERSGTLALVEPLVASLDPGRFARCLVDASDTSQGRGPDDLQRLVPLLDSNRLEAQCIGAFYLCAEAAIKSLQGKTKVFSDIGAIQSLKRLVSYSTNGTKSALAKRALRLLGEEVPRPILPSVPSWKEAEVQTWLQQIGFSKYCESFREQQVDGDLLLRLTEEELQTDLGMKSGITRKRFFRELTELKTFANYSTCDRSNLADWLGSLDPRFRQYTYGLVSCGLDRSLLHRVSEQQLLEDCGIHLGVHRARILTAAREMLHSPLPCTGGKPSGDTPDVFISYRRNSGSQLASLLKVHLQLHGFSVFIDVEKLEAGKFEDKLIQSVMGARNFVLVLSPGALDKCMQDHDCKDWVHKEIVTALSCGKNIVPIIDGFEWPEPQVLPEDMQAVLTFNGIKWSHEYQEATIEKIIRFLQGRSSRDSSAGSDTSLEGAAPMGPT
smiles,measurement,setting,value
C[C@H]1C(=O)O[C@@H]2CCN3CC=C(COC(=O)[C@](C)(O)[C@]1(C)O)[C@H]23,score,[1],1.29
same,cytochrome c release ratio,[2],0.94
same,inhibition of aggregation,[3],36.1%
same,parasite load remaining,[4],96.1% (inactive) and 65.8% (inactive) and 70.5% (inactive)
same,viability,[4],103% and 66% and 74.5%
same,nuclear beta-catenin stimulation,[5]; at 10 µM,-0.7% (inactive)
same,nuclear beta-catenin stimulation,"[5]; stimulation, at 2 µM",-0.6%
same,insulin secretion stimulation,[6],-0.1% (inactive)
same,viability decrease,[7],-4.9% (inactive)
same,tube area decrease,[8],17.9% (inactive)
same,GLP1 secretion stimulation,[9],-1.4% (inactive)
same,inhibition of viability,[10],-6% (inactive)
same,viability decrease (inhibition),[11],-1.2% (inactive)
same,viability decrease (inhibition),[12],-12.1% (inactive)
same,inhibition,[13],17% (inactive)
same,red/green cell ratio (normalised),[14],1.08 (inactive)
same,normalised cell number,[14]; [21],0.97
same,normalised cell number,[14]; [22],1.05
same,activity remaining,[15],111% (inactive)
same,fold change,[16]; stronger effect = lower value,0.8 (inactive)
same,fold change,[16]; [23],1.54
same,cell count,[16]; [24],8710
same,cell count,[16]; [25],10900
same,luciferase signal,[17],56 AU (inactive)
NCC(CC(=O)O)c1ccc(Cl)cc1 (stereo not given),score,[1],1.02
same,cytochrome c release ratio,[2],0.97
same,inhibition of aggregation,[3],63.5%
same,nuclear beta-catenin stimulation,[5]; at 10 µM,-0.5% (inactive)
same,nuclear beta-catenin stimulation,"[5]; stimulation, at 2 µM",0.7%
same,insulin secretion stimulation,[6],2.7% (inactive)
same,viability decrease,[7],-7.8% (inactive)
same,tube area decrease,[8],-22.1% (inactive)
same,GLP1 secretion stimulation,[9],-2.6% (inactive)
same,inhibition of viability,[10],-14.8% (inactive)
same,viability decrease (inhibition),[11],-1.8% (inactive)
same,viability decrease (inhibition),[12],7.35% (inactive)
same,inhibition,[13],5.14% (inactive)
same,red/green cell ratio (normalised),[14],0.69 (inactive)
same,normalised cell number,[14]; [21],1.3
same,normalised cell number,[14]; [22],0.89
same,activity remaining,[15],103% (inactive)
same,fold change,[16]; stronger effect = lower value,1.01 (inactive) and 0.984 (inactive) and 0.815 (inactive)
same,fold change,[16]; [23],1.78 and 1.11 and 0.933
same,cell count,[16]; [24],7900 and 7930 and 10200
same,cell count,[16]; [25],7820 and 8060 and 12600
same,z-score,[18]; [26],-0.717 (inactive)
same,z-score,[18]; [27],-0.464
same,remaining NAD,[19],10 nM (inactive)
same,luciferase signal,[17],56 AU (inactive)
same,z-score,[20],0.635 (inactive)
COP(=S)(OC)Oc1ccc(SC)c(C)c1,nuclear beta-catenin stimulation,[5]; at 10 µM,1.4% (inactive)
same,nuclear beta-catenin stimulation,"[5]; stimulation, at 2 µM",1.3%
same,insulin secretion stimulation,[6],-2.2% (inactive)
same,viability decrease,[7],16.1% (inactive)
same,tube area decrease,[8],13.4% (inactive)
same,GLP1 secretion stimulation,[9],-0.1% (inactive)
same,inhibition of viability,[10],-20.4% (inactive)
same,viability decrease (inhibition),[11],89.6% (active)
same,viability decrease (inhibition),[12],8.15% (inactive)
same,inhibition,[13],9.75% (inactive)
same,red/green cell ratio (normalised),[14],0.97 (inactive)
same,normalised cell number,[14]; [21],1.03
same,normalised cell number,[14]; [22],1
same,activity remaining,[15],92.7% (inactive)
same,fold change,[16]; stronger effect = lower value,0.917 (inactive)
same,fold change,[16]; [23],0.928
same,cell count,[16]; [24],9260
same,cell count,[16]; [25],10100
c1ccc2c(c1)sc1ccccc12,score,[1],-0.17
same,cytochrome c release ratio,[2],0.98
same,inhibition of aggregation,[3],65.4%
same,parasite load remaining,[4],94.3% (inactive) and 69.4% (inactive)
same,viability,[4],70.5% and 91.8%
same,nuclear beta-catenin stimulation,[5]; at 10 µM,0.1% (inactive)
same,nuclear beta-catenin stimulation,"[5]; stimulation, at 2 µM",0.9%
same,insulin secretion stimulation,[6],-1.4% (inactive)
same,viability decrease,[7],-3.95% (inactive)
same,tube area decrease,[8],-9.2% (inactive)
same,GLP1 secretion stimulation,[9],-2.6% (inactive)
same,inhibition of viability,[10],-22.5% (inactive)
same,viability decrease (inhibition),[11],-1.8% (inactive)
same,viability decrease (inhibition),[12],3% (inactive)
same,inhibition,[13],9.3% (inactive)
same,red/green cell ratio (normalised),[14],1.2 (inactive)
same,normalised cell number,[14]; [21],1.12
same,normalised cell number,[14]; [22],1.35
same,activity remaining,[15],113% (inactive)
same,fold change,[16]; stronger effect = lower value,0.934 (inactive) and 0.791 (inactive)
same,fold change,[16]; [23],0.629 and 1.03
same,cell count,[16]; [24],8380 and 10000
same,cell count,[16]; [25],8970 and 12600
same,z-score,[18]; [26],-0.144 (inactive)
same,z-score,[18]; [27],-0.145
same,remaining NAD,[19],10 nM (inactive)
same,luciferase signal,[17],32 AU (inactive)
O=[N+]([O-])O[C@H]1CO[C@H]2[C@@H]1OC[C@H]2O[N+](=O)[O-],score,[1],1.7
same,cytochrome c release ratio,[2],0.66
same,inhibition of aggregation,[3],83.1%
same,parasite load remaining,[4],88.7% (inactive) and 89.6% (inactive) and 73.9% (inactive)
same,viability,[4],101% and 72.5% and 103%
same,nuclear beta-catenin stimulation,[5]; at 10 µM,1.4% (inactive)
same,nuclear beta-catenin stimulation,"[5]; stimulation, at 2 µM",0.8%
same,insulin secretion stimulation,[6],0.2% (inactive)
same,viability decrease,[7],-35.2% (inactive)
same,tube area decrease,[8],2.7% (inactive)
same,GLP1 secretion stimulation,[9],-0.1% (inactive)
same,inhibition of viability,[10],-4.45% (inactive)
same,viability decrease (inhibition),[11],10.7% (inactive)
same,viability decrease (inhibition),[12],-9.7% (inactive)
same,inhibition,[13],-5.58% (inactive)
same,red/green cell ratio (normalised),[14],1.14 (inactive)
same,normalised cell number,[14]; [21],1.17
same,normalised cell number,[14]; [22],1.33
same,activity remaining,[15],86.8% (inactive)
same,fold change,[16]; stronger effect = lower value,0.842 (inactive) and 0.816 (inactive)
same,fold change,[16]; [23],1.05 and 0.822
same,cell count,[16]; [24],8050 and 10900
same,cell count,[16]; [25],9560 and 13300
same,z-score,[18]; [26],-0.72 (inactive)
same,z-score,[18]; [27],-0.455
same,remaining NAD,[19],10 nM (inactive)
same,luciferase signal,[17],164 AU (inactive)
Cc1cc(O)ccc1Cl,score,[1],0.98
same,cytochrome c release ratio,[2],1.22
same,inhibition of aggregation,[3],88%
same,parasite load remaining,[4],125% (inactive) and 54.1% (inactive)
same,viability,[4],73.3% and 86.2%
same,nuclear beta-catenin stimulation,[5]; at 10 µM,0.9% (inactive)
same,nuclear beta-catenin stimulation,"[5]; stimulation, at 2 µM",1.9%
same,insulin secretion stimulation,[6],0.3% (inactive)
same,viability decrease,[7],-17% (inactive)
same,tube area decrease,[8],1.5% (inactive)
same,GLP1 secretion stimulation,[9],0.3% (inactive)
same,inhibition of viability,[10],3.83% (inactive)
same,viability decrease (inhibition),[11],26.8% (inactive)
same,viability decrease (inhibition),[12],-3.4% (inactive)
same,inhibition,[13],3.62% (inactive)
same,red/green cell ratio (normalised),[14],1.21 (inactive)
same,normalised cell number,[14]; [21],1.13
same,normalised cell number,[14]; [22],1.36
same,activity remaining,[15],115% (inactive)
same,fold change,[16]; stronger effect = lower value,0.943 (inactive) and 0.921 (inactive)
same,fold change,[16]; [23],0.551 and 0.785
same,cell count,[16]; [24],8310 and 10900
same,cell count,[16]; [25],8820 and 11800
same,z-score,[18]; [26],-0.196 (inactive)
same,z-score,[18]; [27],-0.163
same,remaining NAD,[19],10 nM (inactive)
same,luciferase signal,[17],32 AU (inactive)
CC[n+]1c(-c2ccccc2)c2cc(N)ccc2c2ccc(N)cc21,score,[1],0.43
same,cytochrome c release ratio,[2],0.84
same,inhibition of aggregation,[3],47.5%
same,parasite load remaining,[4],116% (inactive)
same,viability,[4],83.5%
same,nuclear beta-catenin stimulation,[5]; at 10 µM,17.6% (inactive)
same,nuclear beta-catenin stimulation,"[5]; stimulation, at 2 µM",1%
same,insulin secretion stimulation,[6],2.1% (inactive)
same,viability decrease,[7],-24.6% (active)
same,tube area decrease,[8],29.5% (inactive)
same,GLP1 secretion stimulation,[9],-2.8% (inactive)
same,inhibition of viability,[10],79.1% (active)
same,viability decrease (inhibition),[11],52.1% (active)
same,viability decrease (inhibition),[12],83.7% (active)
same,inhibition,[13],7.37% (inactive)
same,red/green cell ratio (normalised),[14],2.8 (inactive)
same,normalised cell number,[14]; [21],0.31
same,normalised cell number,[14]; [22],0.87
same,activity remaining,[15],95.2% (inactive)
same,remaining NAD,[19],10 nM (inactive)
same,luciferase signal,[17],104 AU (inactive)

# Source: PubChem BioAssay
